Laboratory results reported in PubChem BioAssay (Tox21).
Inconclusive results are not listed. Values without a mark were called inactive. Calls come from the whole dose curve.

Experiment: qHTS assay to identify small molecule agonists of the endoplasmic reticulum stress response signaling pathway - cell viability counter screen (AID 1159517); note: nearly all actives have a fitted effect of over 50% in size
Conditions: ESRE-bla HeLa viability, CellTiter-Glo luminescence, 5 h; series mostly up to 61 µM; activity change, negative = cytotoxicity: at the top concentration
Text: U.S. Tox21 Program National Center for Advancing Translational Sciences [NCATS] NIH Chemical Genomics Center [NCGC] U.S. Environmental Protection Agency [EPA] National Institutes of Environmental Health Sciences [NIEHS] National Toxicology Program [NTP] U.S. Food and Drug Administration [FDA] Tox21 Assay Overview: Endoplasmic Reticulum (ER) plays an important role in cellular signaling, protein folding/maturation, stress response, lipid biosynthesis, calcium storage and release etc. Under stress conditions, proteins in ER misfold or unfold, and leading to the expression of ER stress responsive genes. ER stress has been associated with a variety of pathophysiological conditions such as cancer, inflammation, neurodegenerative diseases, diabetes, ischemic heart disease etc. To identify the compounds that induce ER stress response, an ER stress reporter cell line, CellSensor ESRE-bla HeLa (Life Technologies, Carlsbad, CA) containing a beta-lactamase reporter gene under control of the Endoplasmic reticulum Stress Response Element (ESRE) was used to screen Tox21 10K compound library. The cytotoxicity of the Tox21 compound library against the ESRE-bla HeLa cell line was tested in parallel by measuring cell viability using the CellTiter-Glo assay in the same wells.
Tox21 Assay Protocol Summary: ESRE-bla HeLa cells were dispensed at 1,500 cells/6 uL of assay medium per well into black wall/clear-bottom 1536-well plates using a Multidrop Combi (ThermoFisher Scientific, Waltham, MA) dispenser. After the assay plates were incubated at 37 C and 5% CO2 for an overnight, 23 nL of compounds dissolved in DMSO, positive controls or DMSO only was transferred to the assay plate by a Pintool station (Kalypsys, San Diego, CA). The assay plates were incubated at 37 C and 5% CO2 for 5 hr. One uL of LiveBLAzer B/G FRET substrate (Life Technologies) was added using a FRD (Flying Reagent Dispenser, Aurora Discovery, San Diego, CA) and the plates were incubated at room temperature for 2 hr. Fluorescence intensity (405 nm excitation, 460 nm and 530 nm emissions) was measured using an Envision plate reader (PerkinElmer, Shelton, CT). For cytotoxicity, 4 ul/well of CellTiter-Glo reagent was added into the assay plates using an FRD. After 30 min incubation at room temperature, the luminescence intensity was measured using a ViewLux plate reader (PerkinElmer).
% is set by controls: 0 for no effect and ±100 for the full control effect.

SMILES	activity change, negative = cytotoxicity
O=C(OCCN1CCOCC1)c1cccnc1Nc1cccc(C(F)(F)F)c1	5.59%
CC1=CC(=C(c2ccc(N)cc2)c2ccc(N)cc2)C=CC1=N	-9.14% [at 6.95 µM]
O=C(O)c1ccccc1[N+](=O)[O-]	6.99%
NC(=O)c1cc[n+](CC2=C(C(=O)[O-])N3C(=O)[C@@H](NC(=O)Cc4cccs4)[C@H]3SC2)cc1	-1.43%
CCCCCCCCCCCCSC#N	-12%
CC(=O)OCC(=O)[C@@]1(O)CC[C@H]2[C@@H]3CCC4=CC(=O)C=C[C@]4(C)[C@@]3(F)[C@@H](O)C[C@@]21C	4.33%
Cc1ccc2ccccc2c1[N+](=O)[O-]	8.83%
Cc1c(Cl)cccc1[N+](=O)[O-]	-9.03%
O=C(O)CCc1nc2ccccc2[nH]1	11.3%
CCCCOC(=O)CC#N	-8.78% [at 78.8 µM]
CO[C@@H]1COCC[C@@H]1N[C@@H]1CC[C@@](C(=O)N2CCc3ncc(C(F)(F)F)cc3C2)(C(C)C)C1	2.81%
Cc1c(-c2cccnc2)c2ccccc2n1CCCCC(=O)O	-0.366%
CC[C@H](NC(C)C)[C@H](O)c1ccc(O)c2[nH]c(=O)ccc12	1.29%
CC(O)CN (stereo not given)	-20%
NC(=O)c1ccccc1C(N)=O	12.1% [at 78.8 µM]
Clc1ccccc1-c1nc(-c2ccncc2)no1	-1.51%
CCCCOC(=O)C(C)Oc1ccc(Oc2ccc(C(F)(F)F)cn2)cc1 (stereo not given)	18%
O=C(O)c1c2ccccc2cc2ccccc12	-13.5%
O=C(Nc1ccc2c(c1)Cc1ccccc1-2)C(F)(F)F	-0.336%
CCOc1ccccc1O	0.313%

SMILES	activity change, negative = cytotoxicity
CC(CCl)OC(C)CCl (stereo not given)	17.9%
O=[N+]([O-])c1ccccc1CCO	16.2% [at 78.8 µM]
COc1cccc([C@H](O)C2CCN(CCc3ccc(F)cc3)CC2)c1OC	1.72%
FC(F)(Cl)C(F)(Cl)Cl	2.01%
C=CCCC	-2.09% [at 78.8 µM]
CC(C)=CCCC(C)C=O (stereo not given)	-5.39%
CC(=O)Nc1ccccc1O	6.23%
CCOc1ccc(NC(C)=O)cc1N	9.52% [at 78.8 µM]
O=C(O)CNc1ccccc1	5.27%
OCC(O)c1ccccc1 (stereo not given)	-9.08%
CCCCCCOC(=O)c1ccccc1	-24.6%
Cc1ccc(NC(=O)c2ccc(CN3CCN(C)CC3)cc2)cc1Nc1nccc(-c2cccnc2)n1	11.3%
c1ccc(CN(Cc2ccccc2)Cc2ccccc2)cc1	0.373%
O=C(O)c1ccncc1	6.35% [at 78.8 µM]
CC(C)(C)c1ccc(CCC=O)cc1	-6.35%
CCOCCn1c(N2CCCN(C)CC2)nc2ccccc21	6.34%
COc1cc(C)c(Cc2cnc(N)nc2N)cc1OC	-15.1%
CCOC(OCC)OCC	-23.7%
C[C@]12CCC(=O)C=C1[C@@H]1C[C@@H]1[C@H]1[C@@H]3[C@@H]4C[C@@H]4[C@@]4(CCC(=O)O4)[C@@]3(C)CC[C@@H]12	10.3%
C(/C=C/C=C/Nc1ccccc1)=Nc1ccccc1	-2.9%
